Assay outcomes deposited in PubChem by National Center for Advancing Translational Sciences (NCATS).
Rows were chosen to be rich in hits. Some 21% of all compounds tested hit in one or more screens of this group.
Pf growth 48h – P. falciparum growth inhibition at 48 hours (one generation); P. falciparum luciferase growth in erythrocytes, 48 h; Potency, µM (highest dose often 28.7 µM), without a hit: top-dose activity change, negative = inhibition, hits mostly inhibitors; 310,000 compounds, 5.9% hits; AID 504832; active = well fitted inhibition curve with a large enough effect; inconclusive = small, poorly fitted or top-dose-only effect, or another doubt; inactive = no such curve, though single readings can be large or run the other way; note: potency is the fitted concentration of half-maximal effect; % is set by controls: 0 for no effect and ±100 for the full control effect
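Luciferase-expressing P. falciparum in infected erythrocytes (2% hematocrit, 0.1% parasitemia final) in RPMI 1640/0.5% Albumax were exposed to compound for 48 hours at 37 C, 5% CO2; growth read as luminescence.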
Shiga toxin inh – blocks Shiga toxin action in Vero cells | Vero cells, Shiga toxin protein synthesis inhibition reporter | inhibition, % at 38.7 µM | 290,000 compounds, 9.2% hits; in the data active = inhibition mostly above about 28%, no sharp cut-off; inactive = mostly below about 43%; note: 0% is about no effect
NS1 inh – influenza NS1 inhibition; AID 2326; 270,000 compounds, 0.4% hits; Potency, µM (titrated, usually from 46.1 µM), without a hit: at the top dose activity, positive = more growth; note: potency is the fitted concentration of half-maximal effect; actives are rising curves; nearly all actives have a fitted effect of over 50% in size
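In this qHTS, NS1 from influenza A is expressed in budding yeast, where it slows growth. Cells are switched from glucose to 2% galactose medium (pH 6.0, -URA), treated with compound, and growth recovery is read at OD600.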
SARS PLP yeast – SARS-CoV PLP inhibition in yeast; AID 485353; Potency, µM (highest dose often 32.9 µM), for the others: at the highest dose activity, positive = growth rescue, hits mostly activators; 330,000 compounds, 0.19% hits; S. cerevisiae expressing SARS-CoV PLpro, growth rescue; note: potency is the fitted concentration of half-maximal effect; 0% is about no effect; nearly all actives have a fitted effect of over 55% in size
Cycloheximide cs – counter-screen for Shiga toxin inhibitors: cycloheximide protein synthesis inhibition | 300,000 compounds, 12% hits | max response, % | cell reporter, cycloheximide protein synthesis inhibition counterscreen; in the data active = max response mostly above about 13%, no sharp cut-off; inactive = mostly below about 14%; note: read at 38.3 µM for the half of the compounds with a filed dose; 0% is about no effect
Pf growth 96h – P. falciparum growth inhibition at 96 hours | P. falciparum luciferase reporter growth, 96 h | Potency, µM (titrated, usually from 28.7 µM), for the others: top-dose activity change, negative = inhibition, actives largely listed as inhibitors | 320,000 compounds, 6.9% hits | AID 504834; active = well fitted inhibition curve with a large enough effect; inconclusive = small, poorly fitted or top-dose-only effect, or another doubt; inactive = no such curve, though single readings can be large or run the other way; note: potency is the fitted concentration of half-maximal effect; % is set by controls: 0 for no effect and ±100 for the full control effect
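Luminescence readout: decreased luciferase signal marks inhibited growth of reporter-expressing P. falciparum in infected red cells (2% hematocrit, 0.05% parasitemia final), exposed to compound two generations (96 h, 37 C, 5% CO2).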
* marks the source's active call; other numbers are inactive results; [ ] = remark or other dose. Unless noted, calls come from the whole dose curve.

`O=C(Nc1ccnn1C1CCN(CCCc2ccccc2)CC1)c1ccccc1Cl` gave Pf growth 48h -27.1%, Shiga toxin inh -12.6, NS1 inh 1.8%, SARS PLP yeast inconclusive, Cycloheximide cs -0.5 and Pf growth 96h inconclusive.
`Cn1c(=O)c2c(-c3ccc(OC(F)F)cc3)cc(-c3ccccc3)nc2n(C)c1=O` gave Pf growth 48h inconclusive, Shiga toxin inh 2.1, NS1 inh -2.7%, SARS PLP yeast 0.7%, Cycloheximide cs -0.6 and Pf growth 96h inconclusive.
For COc1cc2c(cc1NC(=S)Nc1cccc3ccccc13)oc1ccccc12 the results were Pf growth 48h -28.3%, Shiga toxin inh 103.0*, NS1 inh 25.7%, SARS PLP yeast -11.0% and Cycloheximide cs 34.9*.
`CCN(C[C@H]1N[C@@](C)(C(=O)OC)[C@H]2C(=O)N(C)C(=O)[C@@H]12)C(=O)Nc1ccc(C)cc1` gave SARS PLP yeast -5.1%.
`Cc1ccc(/C(N)=N/OC(=O)c2ccco2)cc1` gave Pf growth 48h inactive, Shiga toxin inh active, NS1 inh -35.2%, SARS PLP yeast -83.9%, Cycloheximide cs 21.8* and Pf growth 96h inactive.
COc1ccc(C2(CNC(=O)CCC(=O)O)CCCC2)cc1OC was read as Shiga toxin inh -12.2, NS1 inh 4.5%, SARS PLP yeast 0.0%, Cycloheximide cs -3.5 and Pf growth 96h 15.8%.
`O=C(Nc1ccc(N2CCN(C(=O)c3cccs3)CC2)cc1)c1ccc([N+](=O)[O-])o1` gave Pf growth 48h inconclusive, Shiga toxin inh -22.8, NS1 inh -9.7%, SARS PLP yeast -20.0%, Cycloheximide cs -9.3 and Pf growth 96h 9.28µM*.
`CC(C)n1c(N2CCN(C(=O)Nc3ccc(Cl)cc3)CC2)nc2ccccc21` gave Pf growth 48h inconclusive, Shiga toxin inh 33.8*, NS1 inh -6.8%, SARS PLP yeast -2.5%, Cycloheximide cs -1.0 and Pf growth 96h 20.9%.
Screening COc1cc(CN(C)CC2CCCN(CCc3cccc(C(F)(F)F)c3)C2)ccc1O (stereo not drawn) returned Pf growth 48h 2.94µM*, Shiga toxin inh 4.7, NS1 inh 0.3%, SARS PLP yeast -1.5%, Cycloheximide cs 1.1 and Pf growth 96h inconclusive.
`COc1ccc(N=Cc2c(O)n(Cc3cccs3)c(=O)[nH]c2=O)cc1` gave Pf growth 48h 13.4%, Shiga toxin inh -12.7, NS1 inh -3.5%, SARS PLP yeast -0.1%, Cycloheximide cs -2.2 and Pf growth 96h 0.7%.
For CCc1ccc(Nc2nnc(SCc3cc(=O)n4ccsc4n3)s2)cc1 the results were Pf growth 48h -3.6%, Shiga toxin inh -6.1, NS1 inh -5.7%, SARS PLP yeast -6.1% and Cycloheximide cs 10.1.
Screening CCN(CC)c1ccc(NC(=O)c2ccccc2Br)cc1S(=O)(=O)Nc1ccccc1OC returned Pf growth 48h 14.7µM*, Shiga toxin inh 24.4, NS1 inh inconclusive, SARS PLP yeast -3.7%, Cycloheximide cs -2.4 and Pf growth 96h 0.0%.
Screening Cc1ccc(OCC(=O)NNC(=O)C2CCCO2)c(C)c1 (stereo not drawn) returned Pf growth 48h inconclusive, Shiga toxin inh 11.8, SARS PLP yeast 0.4%, Cycloheximide cs 21.3* and Pf growth 96h 42.5%.
COc1ccc(CS(=O)(=O)CC(C)(O)c2ccccc2)cc1 (stereo not drawn) was read as Pf growth 48h 18.8%, Shiga toxin inh -10.0, NS1 inh 0.9%, SARS PLP yeast 0.0%, Cycloheximide cs -6.0 and Pf growth 96h 29.6%.
For COc1ccc(NC(=O)COC(=O)c2ccc(N3CCCC3=O)cc2)cc1 the results were Pf growth 48h -8.3%, SARS PLP yeast -3.9% and Pf growth 96h -9.1%.
For CN(CC(=O)Nc1cccc(F)c1)C(=O)c1cc(S(=O)(=O)N2CCCCC2)ccc1N1CCOCC1 the results were Pf growth 48h inconclusive, SARS PLP yeast -2.8% and Pf growth 96h inconclusive.
Screening Cc1ccccc1NS(=O)(=O)c1ccc2[nH]cc(C(=O)NCCc3ccccc3)c(=O)c2c1 returned Pf growth 48h 14.7µM*, SARS PLP yeast 2.1% and Pf growth 96h inconclusive.
For COc1ccc2cc(CO)n(C)c2c1 the results were Pf growth 48h 11.7µM*, SARS PLP yeast -6.3% and Pf growth 96h inconclusive.
Oc1ccc(/C=N/NC(=S)NCCN2CCOCC2)c(O)c1 was read as Pf growth 48h -11.8%, Shiga toxin inh 5.0, SARS PLP yeast -2.5%, Cycloheximide cs -4.8 and Pf growth 96h 0.0%.
For CCN(CC)c1ccc(NC(=O)COc2ccccc2C#N)cc1S(=O)(=O)Nc1ccc(OC)cc1 the results were Pf growth 48h 8.28µM*, Shiga toxin inh 44.0*, NS1 inh 12.6%, SARS PLP yeast 7.9%, Cycloheximide cs 10.1 and Pf growth 96h 4.15µM*.
`CCc1ccc(N(CC(=O)NC)S(C)(=O)=O)cc1` gave Pf growth 48h -1.1%, Shiga toxin inh -3.5, NS1 inh -7.4%, SARS PLP yeast 1.4% and Cycloheximide cs -4.8.
For O=C(CN1C(=O)NC2(CCOc3ccccc32)C1=O)N1CCCCC1 (stereo not drawn) the results were SARS PLP yeast 3.9%.
For O=S(=O)(c1ccc2c(c1)OCCO2)N1CCC(O)(c2ccc(Cl)cc2)CC1 the results were Pf growth 48h 8.9%, Shiga toxin inh 10.3, NS1 inh -34.9%, SARS PLP yeast -14.1%, Cycloheximide cs -2.9 and Pf growth 96h 9.28µM*.
CC1CCN(CCCn2c(=S)[nH]c3c(sc4ccccc43)c2=O)CC1 was read as Pf growth 48h 39.8%, Shiga toxin inh 105.1*, SARS PLP yeast -0.2%, Cycloheximide cs 22.0* and Pf growth 96h -31.2%[5.75 µM].
`COc1ccc(/C=C/C(=O)Nc2ccccc2C(F)(F)F)cc1` gave Pf growth 48h 73.9%, Shiga toxin inh 58.9*, NS1 inh -1.8%, SARS PLP yeast -4.7%, Cycloheximide cs 24.4* and Pf growth 96h 146.8%.
Screening COc1ccc(C(CCN2CCN(c3ccccc3)CC2)c2c(OC)cc(OC)c3c(-c4ccccc4)cc(=O)oc23)cc1 (stereo not drawn) returned Pf growth 48h 3.29µM*, Shiga toxin inh 1.4, NS1 inh 9.3%, SARS PLP yeast 1.4%, Cycloheximide cs 12.4 and Pf growth 96h 4.65µM*.
For Cc1cc(NC(=O)c2cccc(S(=O)(=O)N3CCCCCC3)c2)n(-c2ccccn2)n1 the results were Pf growth 48h 15.9%, Shiga toxin inh 36.8, NS1 inh -36.8%, SARS PLP yeast -2.0%, Cycloheximide cs -1.3 and Pf growth 96h -7.8%.
`Cc1nnc(NC(=O)c2ccccc2-c2ccccc2C(=O)O)s1` gave Pf growth 48h 5.1%, Shiga toxin inh 2.0, NS1 inh 2.8%, SARS PLP yeast 2.7%, Cycloheximide cs -1.3 and Pf growth 96h 15.7%.
`O=C(N[C@@H](Cc1ccccc1)C(=O)NC1CCCCC1)c1ccco1` gave Shiga toxin inh 22.6*, NS1 inh 10.2%, SARS PLP yeast 12.9%, Cycloheximide cs 14.0 and Pf growth 96h -29.7%.
